Results: PubChem BioAssay (NCATS)
Results filed as inconclusive are left out. Calls of active or inactive are those of the source. Calls come from the whole dose curve; as a rule, active = well fitted curve in the direction sought with a large enough effect; inconclusive = small, poorly fitted or top-dose-only effect, or another doubt; inactive = no such curve, though single readings can be large; an effect the other way counts as inactive or inconclusive.

How the values were obtained:
[1] = target: Calcium and integrin-binding protein 1 (Homo sapiens) (UniProt Q99828); assay: Primary qHTS for Identification of Calcium Integrin Binding Protein 1 (CIB1) Competitor (AID 1508620);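 note: GST tagged CIB1 binding a fluorescein labelled alphaIIb integrin peptide tracer; top concentration of the series differs between compounds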
How it was run: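 Fluorescence polarization competition: GST-tagged CIB1 (1 uM final) preincubated with compound 15 min at room temperature, then FITC-labelled alphaIIb peptide (100 nM final) added. After 15 min at room temperature, polarization read at Ex 480/Em 540.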

[2] = Primary qHTS for inhibitors of nuclear receptor binding SET domain protein 2 (NSD2) in an isogenic RCH-ACV NSD2 p.E1099K mutant (9B) (AID 1645876); note: nearly all actives have a fitted effect of over 70% in size
[3] = Primary qHTS for inhibitors of nuclear receptor binding SET domain protein 2 (NSD2) in an RCH-ACV wild type WT cells (2C) (AID 1645877); note: nearly all actives have a fitted effect of over 70% in size
% is set by controls: 0 for no effect and ±100 for the full control effect.

Calcium and integrin-binding protein 1 (Homo sapiens), sequence (Q99828 whole entry, looked up): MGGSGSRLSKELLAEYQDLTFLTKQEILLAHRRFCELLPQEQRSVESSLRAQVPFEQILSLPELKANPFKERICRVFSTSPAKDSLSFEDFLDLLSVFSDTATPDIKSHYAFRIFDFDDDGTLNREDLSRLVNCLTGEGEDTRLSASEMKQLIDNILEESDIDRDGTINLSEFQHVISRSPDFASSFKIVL

COC(=O)Cn1nc(-c2cccc(OC)c2)c2ccccc21
inactive: Potency [1] | Potency [2] | Potency [3]

COC(=O)C(Cc1ccccc1)NC(=O)c1ccccc1 (configuration not stated)
inactive: Potency [1] | Potency [2] | Potency [3]

C=C(CCO)C(=O)OCC1OCC(OC(=O)C(=C)CCO[C@@H]2O[C@H](CO)[C@@H](O)[C@H](O)[C@H]2O)C(O)C1O (some centres not stated)
inactive: Potency [1] | Potency [2] | Potency [3]

C=C(CCO[C@@H]1O[C@H](CO)[C@@H](O)[C@H](O)[C@H]1O)C(=O)O
inactive: Potency [1] | Potency [2] | Potency [3]

O=C(/C=C/c1ccc(O)c(O)c1)OC[C@H]1O[C@@H](OC2CCCCC2O)[C@H](O)[C@@H](O)[C@@H]1O (some centres not stated)
inactive: Potency [1] | Potency [2] | Potency [3]

O=C(O)c1ccncc1Nc1nn(CCN2CCC(F)(F)CC2)c2ccc(F)cc12
inactive: Potency [1] | Potency [2] | Potency [3]

CC(=O)O[C@@H](C[C@@H]1C=C(C)C(=O)O1)[C@H](C)[C@H]1CCC2[C@@]3(C)CC[C@H](O[C@@H]4O[C@H](CO)[C@@H](O)[C@H](O)[C@H]4O[C@@H]4O[C@@H](C)[C@H](O)[C@@H](O)[C@H]4O)C(C)(C)C3CC[C@@]2(C)[C@@]12COC(=O)C2 (some centres not stated)
inactive: Potency [1] | activity change, negative = viability loss [2] -3.49% [at 9.23 µM] | activity change, negative = cell killing [3] -8.37% [at 9.23 µM]

CC(C)=CCC(O)[C@](C)(O)C1[C@H](O)C[C@@]2(C)C3CC=C4C(C[C@H](O)[C@@H](O[C@@H]5O[C@H](CO)[C@@H](O)[C@H](O)[C@H]5O)C4(C)C)[C@]3(C)C(=O)C[C@]12C (some centres not stated)
inactive: Potency [1] | Potency [2] | Potency [3]

COc1cc(CCCO)ccc1O[C@@H]1O[C@H](CO)[C@@H](O)[C@H](O)[C@H]1O
inactive: Potency [1] | Potency [2] | Potency [3]
